Inconclusive results are not listed. Calls of active or inactive are those of the source. The calls were made as follows: active = hit-call score of the fitted dose curve at least 0.9, where 1 is the maximum; inconclusive = response in the unintended direction; inactive = score below 0.9.

One may read the AC50 as the concentration giving half of the maximal activity seen.

Sequence of human Constitutive Androstane Receptor (CAR), NR1I3 (gene 9970) (Q14994 whole entry, looked up): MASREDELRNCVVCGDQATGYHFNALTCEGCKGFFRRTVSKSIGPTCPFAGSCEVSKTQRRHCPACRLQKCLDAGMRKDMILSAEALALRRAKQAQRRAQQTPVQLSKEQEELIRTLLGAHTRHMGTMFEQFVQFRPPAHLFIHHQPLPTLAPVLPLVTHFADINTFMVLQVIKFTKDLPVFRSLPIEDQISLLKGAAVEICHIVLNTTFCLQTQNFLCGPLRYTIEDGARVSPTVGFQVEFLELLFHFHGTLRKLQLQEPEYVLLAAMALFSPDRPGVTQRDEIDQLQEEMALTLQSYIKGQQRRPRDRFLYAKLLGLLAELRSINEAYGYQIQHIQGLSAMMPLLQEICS

In one assay the target is human Constitutive Androstane Receptor (CAR), NR1I3 (gene 9970) (UniProt Q14994). The assay can be described thus: NVS_NR_hCAR_Antagonist: NovaScreen (NVS) Nuclear Receptor Binding Assay for human Constitutive Androstane Receptor Antagonism (CAR) (AID 2283344). Summed up:
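Cell-free TR-FRET binding read 1 h after dosing, antagonist mode; loss of signal versus DMSO baseline. Primary screen in duplicate at a single 25 uM; actives retested in concentration series.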
`c1cc2ccc3cccc4ccc(c1)c2c34`: the compound was called inactive.
As to `ClC1=C(Cl)[C@]2(Cl)[C@@H]3[C@@H](Cl)[C@H]4O[C@H]4[C@@H]3C1(Cl)C2(Cl)Cl`, the compound was classed as inactive.
As to `CCCN(CCC)N=O`, the result was inactive.
Regarding `O=S(=O)(O)C(F)(F)C(F)(F)C(F)(F)C(F)(F)C(F)(F)C(F)(F)F`, the call was inactive.
Same read-out and setting: with `CC1=C2C[C@H]3[C@@H](CC=C4C[C@@H](O)CC[C@@]43C)[C@@H]2CC[C@]12O[C@@H]1C[C@H](C)CN[C@H]1[C@H]2C` the entry was “inactive”; with `Cc1cc2c3c(c1)C(c1ccccc1)=N[C@@H](NC(=O)c1ccncc1)C(=O)N3CC2`, “inactive”.

For another assay, the target named is bovine Estrogen Receptor (ER), ESR1 (gene 407238) (UniProt P49884). The assay is described as follows: NVS_NR_bER: NovaScreen (NVS) Nuclear Receptor Binding Assay for bovine Estrogen Receptor (ER) (AID 2283345).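 Also: actives lower the bound radioligand count which means they displace the ER ligand.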 In short, it runs like this: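 Bovine uterine membranes; tritiated or iodinated radioligand; competitive displacement; 18 h; scintillation read; DMSO negative control; 25 uM duplicates, then concentration series for actives.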
Sequence of bovine Estrogen Receptor (ER), ESR1 (gene 407238) (P49884 whole entry, looked up): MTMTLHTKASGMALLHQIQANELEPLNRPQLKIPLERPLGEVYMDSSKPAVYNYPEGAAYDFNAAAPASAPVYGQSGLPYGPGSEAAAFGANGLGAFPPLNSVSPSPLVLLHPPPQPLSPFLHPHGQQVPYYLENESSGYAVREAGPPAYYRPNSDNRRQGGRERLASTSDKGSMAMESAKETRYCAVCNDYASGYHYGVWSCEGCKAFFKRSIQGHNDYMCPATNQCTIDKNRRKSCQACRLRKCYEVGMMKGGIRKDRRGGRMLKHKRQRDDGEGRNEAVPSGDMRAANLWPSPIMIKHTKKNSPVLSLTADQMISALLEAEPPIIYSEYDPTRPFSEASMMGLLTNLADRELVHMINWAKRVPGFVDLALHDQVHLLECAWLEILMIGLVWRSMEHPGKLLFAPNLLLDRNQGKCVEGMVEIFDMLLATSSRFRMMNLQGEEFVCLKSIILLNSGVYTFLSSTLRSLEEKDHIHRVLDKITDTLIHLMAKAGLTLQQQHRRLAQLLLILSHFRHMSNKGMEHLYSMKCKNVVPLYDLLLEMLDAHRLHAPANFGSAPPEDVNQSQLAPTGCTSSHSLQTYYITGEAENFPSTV
As to `CCOCCOC(C)=O`, the result was inactive.
The same measure, in the same setting: the entry for `CCCCCCCCOC(=O)c1ccccc1C(=O)OCCCCCCCC` is “inactive”.
On to `Cc1cc(-c2ccc(N)c(C)c2)ccc1N`, for which the AC50 was 0.0481 µM (active).
Consider `Clc1ccc(C(c2ccccc2Cl)C(Cl)(Cl)Cl)cc1` (centres undefined), for which the compound was called inactive.
Take `O=C(O)C(F)(F)C(F)(F)C(F)(F)C(F)(F)C(F)(F)C(F)(F)C(F)(F)C(F)(F)C(F)(F)F`: the result was inactive.
Still for that read-out and setting: with `O=NN(c1ccccc1)c1ccccc1` the entry was “inactive”.
Turning to `C[C@]12CCC(=O)C=C1CC[C@@H]1[C@@H]2CC[C@]2(C)C(=O)CC[C@@H]12`, the AC50 is 25 µM (active).
On to `CC(C)(O)C(=O)Nc1ccc([N+](=O)[O-])c(C(F)(F)F)c1`, for which the result was inactive.
The same measure, in the same setting: with `Oc1c(Cl)c(Cl)c(Cl)c(Cl)c1Cl` the entry was “inactive”.
Still for that read-out and setting: with `Oc1ccc(Cl)cc1Cl` the entry was “inactive”; with `O=C(O)C(F)(F)C(F)(F)C(F)(F)C(F)(F)C(F)(F)C(F)(F)C(F)(F)C(F)(F)F`, “inactive”.
In the case of `NS(=O)(=O)C(F)(F)C(F)(F)C(F)(F)C(F)(F)C(F)(F)C(F)(F)C(F)(F)C(F)(F)F`, the outcome was inactive.
On the same count and under the same terms, with `ClC(Cl)=C(c1ccc(Cl)cc1)c1ccc(Cl)cc1` the entry was “inactive”.

Source of the values: PubChem BioAssay (EPA / NIEHS).
